Values joined by “and” are separate entries in the source; they are usually repeats but may differ in a detail not shown here. Identical values can stand only once. The campaign covered roughly 1,100 compounds. About 160 (15%) were called active. About 36% were inconclusive and are not listed. Calls follow the shape of the dose curve; as a rule, active = well fitted inhibition curve with a large enough effect; inconclusive = small, poorly fitted or top-dose-only effect; inactive = no such curve, though single readings can be large or run the other way. Only a sample is shown.
Target: ATP-dependent DNA helicase Q1 (Homo sapiens) (UniProt P46063)
Assay: Confirmation qHTS Assay for Inhibitors of RecQ-Like Dna Helicase 1 (RECQ1) - Round 2 Cherry Picks; also: nearly all actives have a fitted effect of over 50% in size
Settings: recombinant RECQ1 DNA unwinding, red fluorescence; series mostly up to 119 µM
Excerpt: Survival of cells and the faithful propagation of the genome depend on elaborate mechanisms of detecting and repairing DNA damage. Treatment of advanced cancer relies on radiation therapy or chemotherapy, which kill cancer cells by causing extensive DNA damage. It is often found, that cancer cells develop resistance to therapy through enhanced activity of DNA repair functions; this has led to an increased interest in developing drugs that interfere with DNA repair, which could sensitize cancer cells to conventional therapy. This validation qHTS assay pertains to human RECQ1, which is important in resolving abnormal DNA structures formed during replication or homologous recombination. Shutting down the expression of RECQ1 leads to chromosomal instability and higher radiation sensitivity in cultured cells. […] The validation assay was a fluorescence quenching based kinetic qHTS for RECQ1 Helicase DNA unwinding. The activity was measured as ATP-dependent separation of a 20-bp DNA duplex extended by 30-nt single-stranded tails (forked duplex). The forked DNA substrate was tagged with rhodamine fluorophore (carboxytetramethyl rhodamine, TAMRA) and BHQ-2 (Black Hole Quencher 2) dark quencher. Strand separation results in an increase in the fluorescence of TAMRA (excitation 525 nm, emission 598 nm). This substrate construct operates in a red-shifted region where very few compound library members have been noted to fluoresce (PubChem AIDs 593 and 594). An additional feature of the assay is the inclusion of 2.5 ug/ml poly (dIdC), to reduce interference by compounds such as DNA intercalators, a major source of false inhibitors. NIH Chemical Genomics Center [NCGC] NIH Molecular Libraries Probe Centers Network [MLPCN] MLPCN Grant: MH087284-01 Assay Submitter (PI): Opher Gileadi, Structural Genomics Consortium, University of Oxford
Three uL of reaction buffer (25 mM Tris-HCl (pH 8.0), 5 mM NaCl, 2 mM MgCl2, 1mM DTT, 0.01% Tween- 20, and 2.5 ug/ml poly(dI-dC), including enzyme (50 nM RECQ1T1), were dispensed into a 1536-well Greiner black assay plate via solenoid-valve based nanoliter dispensers. Compounds (23 nl each in columns 5-48) and control (23 nl each in column 2 as dose-response) were transferred via a Kalypsys pintool equipped with a 1536-pin array. The plates were incubated for 15 min at room temperature, and then 1 ul of substrates (200 nM DNA and 2 mM ATP, final concentrations) was added to start the reaction. The plate was transferred into a ViewLux high-throughput CCD imager where the reaction progress was measured in a discontinuous kinetic mode (two reads spaced 2 hours apart, with intermediate room temperature incubation of the covered assay plate) by using standard red-fluorescence optics (excitation filter 525 nm, emission filter 598 nm). Enzyme-free and vehicle (DMSO) controls were included for signal normalization.
Potency is read from the fitted curve at half-maximal effect.

Sequence of ATP-dependent DNA helicase Q1 (Homo sapiens) (P46063 whole entry, looked up): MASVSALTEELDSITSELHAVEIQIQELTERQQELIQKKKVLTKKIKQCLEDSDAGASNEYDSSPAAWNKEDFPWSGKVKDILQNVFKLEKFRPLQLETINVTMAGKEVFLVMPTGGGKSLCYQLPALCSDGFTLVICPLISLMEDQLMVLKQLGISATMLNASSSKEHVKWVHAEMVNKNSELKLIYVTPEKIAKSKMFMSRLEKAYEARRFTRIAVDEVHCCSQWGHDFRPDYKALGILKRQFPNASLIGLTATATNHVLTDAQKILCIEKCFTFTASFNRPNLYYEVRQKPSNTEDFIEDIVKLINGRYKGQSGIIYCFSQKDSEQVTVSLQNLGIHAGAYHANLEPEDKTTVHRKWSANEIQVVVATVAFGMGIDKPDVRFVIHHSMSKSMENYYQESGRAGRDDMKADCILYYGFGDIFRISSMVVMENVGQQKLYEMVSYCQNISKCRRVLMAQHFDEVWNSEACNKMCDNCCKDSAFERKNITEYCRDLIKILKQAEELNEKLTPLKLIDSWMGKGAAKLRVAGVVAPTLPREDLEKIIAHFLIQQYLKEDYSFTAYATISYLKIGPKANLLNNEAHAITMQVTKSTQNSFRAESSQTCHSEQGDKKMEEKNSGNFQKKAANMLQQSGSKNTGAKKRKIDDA

Potency, inactive:
CCC(c1nnnn1Cc1ccco1)N(Cc1cc2cc(OC)ccc2[nH]c1=O)C1CCCCC1 (stereo not drawn)
COc1cccc(NC(=S)C(C#N)=C2N(C)c3ccccc3N2C)c1
O=C(CSc1ccc(-c2ccco2)nn1)NCc1ccc2c(c1)OCO2
COc1ccc(Cl)cc1C(=O)NNC(=S)NC(=O)/C=C/c1ccco1
Oc1ccc(N=Cc2sc3ccccc3c2Cl)cc1
CCCCOC(=O)c1ccc(NC(c2ccc(C)cc2)P(=O)(OC)OC)cc1 (stereo not drawn)
COC(=O)Cc1cc(=O)n(-c2nc3ccccc3s2)[nH]1
Cc1cccc(-n2nc3c(c2NC(=O)c2ccc(Br)o2)CSC3)c1C
COc1cc(C(=O)NCc2nnc(SCC(=O)Nc3nc4ccc(C)cc4s3)o2)cc(OC)c1OC
COCCNC(=O)Nc1ccc2nc(-c3ccco3)c(-c3ccco3)nc2c1
CC(C)Cn1c(N)c(C(=O)NCc2cccs2)c2nc3ccccc3nc21
CN1C(=O)/C(=C/c2ccco2)SC1=Nc1cccc(C(=O)O)c1
CCc1cc(C(c2ccccc2OC)N2CCOCC2)c(NC(=O)c2ccccc2)s1 (stereo not drawn)
Cc1ccc(Cc2cnc(N)s2)o1
O=C(NCCCN1CCCCCC1)c1ccc(N2CCCC2=O)cc1
c1ccc2c(NC3C4CC5CC(C4)CC3C5)nc(N3CCOCC3)nc2c1 (stereo not drawn)
NC1=NC(=O)C(Cc2cccc(Cl)c2Cl)S1 (stereo not drawn)
CC(Oc1cccc(NC(=O)c2cccs2)c1)C(=O)c1ccccc1 (stereo not drawn)
CCC(C)Cn1c(O)cc2nn(-c3nc4ccccc4s3)c(=O)c-2c1C (stereo not drawn)
O=C1c2ccccc2C(=O)N1Cc1cc(-c2ccccc2Cl)no1
COc1ccc(OCC(=O)Nc2nnc(-c3ccco3)s2)cc1
COc1ccc(NC(=O)CSc2nc(NS(=O)(=O)c3ccc(C)cc3)cc(=O)[nH]2)cc1
COC(C(=O)Nc1ccc(S(=O)(=O)Nc2ccc(C)c(C)c2)cc1)c1ccccc1 (stereo not drawn)
O=C(NCCN1C(=O)S/C(=C\c2cccnc2)C1=O)c1ccc(S(=O)(=O)N2CCCC2)cc1
O=C(CN1CCN(c2ccc(O)cc2)CC1)Nc1cc(S(=O)(=O)N2CCOCC2)ccc1Cl
COc1ccc(/C(N)=N/OC(=O)CCCc2ccccc2)cc1
Cc1ccnc2nc(C(=O)Nc3nnc(-c4ccccc4)o3)nn12

Potency, active:
COc1c(O)cc2oc(-c3ccc(O)c(O)c3)cc(=O)c2c1O 4.47 µM and 2 µM
Oc1c(C=Nc2cccc3nsnc23)ccc2ccccc12 39.8 µM
COc1ccc2[nH]c3c(C)c4cc[n+](C)cc4c(C)c3c2c1 2.51 µM
CCc1ccc2nc3sc(C(=O)Nc4nnc(CC)s4)c(N)c3cc2c1 39.8 µM
CC(C)C1N=C2c3ccccc3N=C(SCC(=O)c3ccc(O)c(O)c3)N2C1=O (stereo not drawn) 3.16 µM
CCN(CC)c1ccc2oc(=O)c(C)nc2c1 50.1 µM

Reference: PubChem BioAssay AID504841 (National Center for Advancing Translational Sciences (NCATS), 2011)
